According to PubChem BioAssay (Tox21):
Inconclusive results are not listed. Calls of active or inactive are those of the source. Unless noted, the call rests on the fitted dose curve; in most records, active means well fitted curve in the direction sought with a large enough effect in the repeat runs; inconclusive means weak or mixed curves; inactive means no such curve, though single readings can be large; an effect the other way counts as inactive or inconclusive.

Columns and labels:
[1] = qHTS assay to identify small molecule agonists of the peroxisome proliferator-activated receptor delta (PPARd) signaling pathway - cell viability counter screen (AID 743211); further: nearly all actives have a fitted effect of over 55% in size
How it was run: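 Read-out: CellTiter-Glo luminescence, 30 min RT, measured in the same wells as the beta-lactamase reporter. Cells: GeneBLAzer PPAR delta UAS-bla HEK293H, 3000 cells/well, compound exposure 17 h at 37C.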

[2] = molecular target: Peroxisome proliferator-activated receptor delta (Homo sapiens) (UniProt Q03181); experiment: qHTS assay to identify small molecule agonists of the peroxisome proliferator-activated receptor delta (PPARd) signaling pathway (AID 743212; calls by dose curve)
Chain of Peroxisome proliferator-activated receptor delta (Homo sapiens) (Q03181 whole entry, looked up): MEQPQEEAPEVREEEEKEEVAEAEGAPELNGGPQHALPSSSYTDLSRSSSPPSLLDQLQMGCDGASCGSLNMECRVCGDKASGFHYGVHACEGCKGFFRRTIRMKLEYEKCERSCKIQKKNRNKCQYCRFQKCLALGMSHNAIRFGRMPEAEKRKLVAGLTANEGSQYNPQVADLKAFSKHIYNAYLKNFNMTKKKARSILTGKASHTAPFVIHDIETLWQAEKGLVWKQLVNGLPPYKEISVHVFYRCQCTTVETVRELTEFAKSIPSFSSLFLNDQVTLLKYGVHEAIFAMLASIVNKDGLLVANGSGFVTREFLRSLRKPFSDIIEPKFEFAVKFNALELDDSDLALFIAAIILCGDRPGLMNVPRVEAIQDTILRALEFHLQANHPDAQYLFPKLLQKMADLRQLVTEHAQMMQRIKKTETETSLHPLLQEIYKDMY
How it was run: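 HEK293H PPARd-bla cells; 5 h preincubation 37 C/5% CO2; compound (DMSO) 37 C; LiveBLAzer B/G FRET substrate 2 h RT; fluorescence intensity.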

[3] = qHTS assay to identify small molecule antagonists of the peroxisome proliferator-activated receptor delta (PPARd) signaling pathway - cell viability counter screen (AID 743213); further: nearly all actives have a fitted effect of over 50% in size
How it was run: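 PPARd-bla HEK293H cells were treated with compounds plus agonist L165041 (300 nM final) for 17 h at 37 C. Viability was then read in the same wells by CellTiter-Glo luminescence after 30 min at room temperature.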

[4] = molecular target: Peroxisome proliferator-activated receptor delta (Homo sapiens) (UniProt Q03181); experiment: qHTS assay to identify small molecule antagonists of the peroxisome proliferator-activated receptor delta (PPARd) signaling pathway (AID 743215; active means well fitted inhibition curve with a large enough effect in the signal ratio in the repeat runs, not every such curve was filed as active; the % refers to the signal ratio;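 further: cells stimulated with agonist L165041 at 300 nM final during compound exposure; series mostly up to about 62 µM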)
How it was run: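 PPARd UAS-bla HEK293H cells were pre-incubated 5 h at 37 C, then given test compounds in DMSO plus agonist L165041 (300 nM final). After 17 h at 37 C, beta-lactamase FRET substrate was added; fluorescence read after 2 h at room temperature.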

[5] = molecular target: Bile acid receptor (Homo sapiens) (UniProt Q96RI1); experiment: qHTS assay to identify small molecule antagonists of the farnesoid-X-receptor (FXR) signaling pathway (AID 743217; active means well fitted inhibition curve with a large enough effect in the signal ratio in the repeat runs, not every such curve was filed as active; the % refers to the signal ratio)
Chain of Bile acid receptor (Homo sapiens) (Q96RI1 whole entry, looked up): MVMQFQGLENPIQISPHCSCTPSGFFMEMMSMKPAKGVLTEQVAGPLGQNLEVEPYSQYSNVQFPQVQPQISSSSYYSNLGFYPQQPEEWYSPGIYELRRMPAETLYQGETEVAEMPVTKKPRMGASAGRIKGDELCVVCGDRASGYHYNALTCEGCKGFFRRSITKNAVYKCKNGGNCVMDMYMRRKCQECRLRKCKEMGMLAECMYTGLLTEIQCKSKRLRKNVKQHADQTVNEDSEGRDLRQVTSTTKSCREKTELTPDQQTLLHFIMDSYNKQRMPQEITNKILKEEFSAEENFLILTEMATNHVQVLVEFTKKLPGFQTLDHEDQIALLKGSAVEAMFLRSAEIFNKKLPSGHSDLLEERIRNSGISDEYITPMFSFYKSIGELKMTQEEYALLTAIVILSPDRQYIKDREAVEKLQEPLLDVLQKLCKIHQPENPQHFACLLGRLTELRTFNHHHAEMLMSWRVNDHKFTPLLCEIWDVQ
How it was run: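 FXR-UAS-bla HEK 293T cells pre-incubated 5 h at 37 °C, then exposed to compounds with chenodeoxycholic acid (50 uM final) for 16 h at 37 °C. Beta-lactamase reporter read by LiveBLAzer B/G FRET substrate fluorescence after 2 h at room temperature.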

[6] = qHTS assay to identify small molecule agonists of the farnesoid-X-receptor (FXR) signaling pathway - cell viability counter screen (AID 743218); further: nearly all actives have a fitted effect of over 45% in size
How it was run: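 FXR-UAS-bla HEK 293T cells, plated 5 h at 37 C, were exposed to compounds for 16 h at 37 C. CellTiter-Glo was then added to the same wells as the bla readout; luminescence read after 30 min at room temperature.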

[7] = molecular target: Bile acid receptor (Homo sapiens) (UniProt Q96RI1); experiment: qHTS assay to identify small molecule agonists of the farnesoid-X-receptor (FXR) signaling pathway (AID 743220; active means well fitted activation curve with a large enough effect in the signal ratio in the repeat runs, not every such curve was filed as active; the % refers to the signal ratio)
How it was run: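 Beta-lactamase reporter under UAS control in GeneBLAzer FXR HEK 293T cells (5000/well) measured with LiveBLAzer FRET substrate after 2 h at room temperature. Compound exposure lasted 16 h at 37C.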

[8] = qHTS assay to identify small molecule antagonists of the farnesoid-X-receptor (FXR) signaling pathway - cell viability counter screen (AID 743221; active means well fitted cell-killing curve with a large enough effect in the repeat runs, not every such curve was filed as active; further: nearly all actives have a fitted effect of over 50% in size)
How it was run: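 HEK 293T FXR-bla cells, 5 h pre-incubation; compound + CDCA 50 uM final, 16 h, 37 C; beta-lactamase FRET read first, then CellTiter-Glo luminescence, 30 min RT.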

[9] = molecular target: Vitamin D3 receptor (Homo sapiens) (UniProt P11473); experiment: qHTS assay to identify small molecule agonists of the vitamin D receptor (VDR) signaling pathway (AID 743222; calls by dose curve)
Chain of Vitamin D3 receptor (Homo sapiens) (P11473 whole entry, looked up): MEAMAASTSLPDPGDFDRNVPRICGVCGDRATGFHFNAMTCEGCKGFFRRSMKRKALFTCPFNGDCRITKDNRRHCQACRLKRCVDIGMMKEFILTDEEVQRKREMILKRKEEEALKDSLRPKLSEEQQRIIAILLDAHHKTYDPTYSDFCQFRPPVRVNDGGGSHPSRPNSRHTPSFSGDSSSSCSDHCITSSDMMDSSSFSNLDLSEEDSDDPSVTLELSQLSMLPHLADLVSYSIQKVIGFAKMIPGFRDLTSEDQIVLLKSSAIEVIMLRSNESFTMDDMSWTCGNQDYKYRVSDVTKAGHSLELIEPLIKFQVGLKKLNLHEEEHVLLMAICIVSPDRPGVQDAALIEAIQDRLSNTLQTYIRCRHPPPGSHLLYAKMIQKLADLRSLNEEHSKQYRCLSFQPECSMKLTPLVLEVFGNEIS
How it was run: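 VDR-bla cells were plated 4 h at 37C/5% CO2, then exposed to compounds in DMSO for 16 h. After LiveBLAzer B/G FRET substrate addition and 2 h at room temperature, beta-lactamase reporter fluorescence was read.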

[10] = molecular target: Vitamin D3 receptor (Homo sapiens) (UniProt P11473); experiment: qHTS assay to identify small molecule antagonists of the vitamin D receptor (VDR) signaling pathway (AID 743223; active means well fitted inhibition curve with a large enough effect in the signal ratio in the repeat runs, not every such curve was filed as active; the % refers to the signal ratio)
How it was run: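 Beta-lactamase reporter read-out: FRET substrate fluorescence after 2 h at room temperature, following 16 h exposure of VDR-bla cells to test compound plus 3 nM (final) 1alpha,25-dihydroxyvitamin D3 agonist at 37C.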

[11] = qHTS assay to identify small molecule agonists of the vitamin D receptor (VDR) signaling pathway - cell viability counter screen (AID 743224); further: series mostly up to about 63 µM; nearly all actives have a fitted effect of over 50% in size
How it was run: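 VDR-bla cells were preincubated 4 h at 37C/5% CO2, then exposed to compounds for 16 h. After the 2 h room-temperature bla FRET read, CellTiter-Glo was added to the same wells and luminescence read after 30 min.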

[12] = qHTS assay to identify small molecule agonists of the NFkB signaling pathway (AID 1159509; active means well fitted curve in the direction sought with a large enough effect in the signal ratio in the repeat runs, not every such curve was filed as active; the % refers to the signal ratio; further: series mostly up to about 61 µM)
How it was run: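 ME-180 NFkB-bla, 2,000 cells/well, overnight plating; cpd pinned in DMSO, 5 h 37 C; B/G FRET substrate 1.5 h RT; ex 405, em 460/530 nm.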

[13] = qHTS assay to identify small molecule agonists of the NFkB signaling pathway - cell viability counter screen (AID 1159515; calls by dose curve; further: series mostly up to about 61 µM; nearly all actives have a fitted effect of over 55% in size)
How it was run: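 NFkB-bla ME-180 cells, 2,000/well, were plated overnight at 37 C, 5% CO2, then exposed to compounds in DMSO for 5 hr. After the bla FRET read, CellTiter-Glo was added to the same wells; luminescence was read after 30 min at room temperature.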

[14] = qHTS assay to identify small molecule agonists of the endoplasmic reticulum stress response signaling pathway (AID 1159516; active means well fitted activation curve with a large enough effect in the signal ratio in the repeat runs, not every such curve was filed as active; the % refers to the signal ratio)
How it was run: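 CellSensor ESRE-bla HeLa cells, carrying a beta-lactamase reporter driven by the ER stress response element, were plated overnight and exposed to compounds for 5 hr at 37 C. Reporter activity was read as FRET substrate fluorescence after 2 hr at room temperature.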

[15] = qHTS assay to identify small molecule agonists of the endoplasmic reticulum stress response signaling pathway - cell viability counter screen (AID 1159517; calls by dose curve; further: series mostly up to about 61 µM; nearly all actives have a fitted effect of over 50% in size)
How it was run: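 HeLa cells carrying an ESRE-driven beta-lactamase reporter receive compound for 5 hr at 37 C. Cell viability is then gauged with CellTiter-Glo by luminescence, 30 min at room temperature.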

[16] = qHTS assay to identify small molecule antagonists of the retinoid-related orphan receptor gamma (ROR-gamma) signaling pathway - cell viability counter screen (AID 1159520); further: nearly all actives have a fitted effect of over 50% in size
How it was run: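 Cytotoxicity was read from cellular ATP (CellTiter-Glo luminescence) after 16 hr at 37 C with 1 uM doxycycline induction. The inducer was added 2 hr after compound transfer to Tet-on ROR gamma CHO cells.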

[17] = molecular target: Nuclear receptor ROR-gamma (Homo sapiens) (UniProt P51449); experiment: qHTS assay to identify small molecule antagonists of the retinoid-related orphan receptor gamma (ROR-gamma) signaling pathway (AID 1159521)
How it was run: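 Luminescence readout (ONE-Glo, 30 min RT) after 16 h doxycycline induction; loss of signal scored as antagonism. CHO cells with TET-inducible RORγ and RORE-LUC reporter; compounds added 2 h before 1 uM final doxycycline.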

[18] = qHTS assay to identify small molecule agonists of the AP-1 signaling pathway - cell viability counter screen (AID 1159525; calls by dose curve; further: nearly all actives have a fitted effect of over 55% in size)
How it was run: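 Luminescent ATP readout (Cell Titer Glo, 30 min RT), normalised to DMSO and tetra n-octyl ammonium bromide controls. Cells were ME-180 AP-1-bla in 0.5% dialyzed FBS Opti-MEM, with a 5 h, 37 °C compound exposure.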

[19] = qHTS assay to identify small molecule agonists of the AP-1 signaling pathway (AID 1159526; calls by dose curve)
[20] = qHTS assay to identify small molecule antagonists of the vitamin D receptor (VDR) signaling pathway - cell viability counter screen (AID 743225); further: nearly all actives have a fitted effect of over 50% in size
How it was run: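 Viability counter screen run in the same wells as the beta-lactamase reporter assay: HEK 293T VDR-UAS-bla cells, 16 h compound exposure at 37C with 3 nM (final) 1-alpha,25-dihydroxyvitamin D3. CellTiter-Glo luminescence, 30 min, room temperature.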

Measured: Potency

CCCCCC1CCCC(=O)O1 (stereo not given)
not listed: [20]
inactive: all other assays above

CC(C)c1ccccc1O
not listed: [7]
inactive: all other assays above

CC(=O)c1ccc(OCC(=O)N2CCCCC2)cc1
inactive: all assays above

CCC1COC(=O)O1 (stereo not given)
inactive: all assays above

CC(C)(CO)[C@@H](O)C(=O)NCCCO
not listed: [6]
inactive: all other assays above

C=C(C)C(=O)OC
not listed: [9] | [10]
inactive: all other assays above

O=C(Oc1ccccc1C(=O)O)c1ccccc1O
inactive: all assays above
